Measurements from PubChem BioAssay (NCI).
About 79,000 compounds went through this panel and 15% of them were active in at least one assay; those are over-represented in the sample as a whole. Activity calls are given as the source filed them. No stated cut-off is given here; in the data, active means growth inhibition above about 70%; inactive means the rest.

Key:
[1] = NCI Yeast Anticancer Drug Screen. Data for the rad52 strain (AID 147);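 further: 0% = growth of vehicle-treated control cultures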; settings: S. cerevisiae rad52 mutant growth inhibition, stronger effect = higher value
Procedure, shortened: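 Screen used a yeast mutant impaired in DNA repair. After compound exposure, growth was measured. Values reflect inhibition compared with vehicle-treated cells.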

[2] = NCI Yeast Anticancer Drug Screen. Data for the rad50EPP+ strain (AID 151);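 further: 0% = growth of vehicle-treated control cultures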; settings: S. cerevisiae rad50 mutant strain, stronger effect = higher value
Procedure, shortened: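 Exposing the rad50EPP+ strain to each compound, growth was compared with vehicle-only cultures to give inhibition.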

[3] = NCI Yeast Anticancer Drug Screen. Data for the mgt1 strain (AID 153); settings: S. cerevisiae mgt1 mutant growth inhibition, stronger effect = higher value
Procedure, shortened: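 Genetically defined yeast (mgt1) treated with compound; inhibition of growth expressed against vehicle-treated controls.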

[4] = NCI Yeast Anticancer Drug Screen. Data for the rad50 strain (AID 155);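 further: 0% = growth of vehicle-only cultures of the same strain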; settings: S. cerevisiae rad50 strain growth inhibition, stronger effect = higher value
Procedure, shortened: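 Relative growth inhibition (compound vs vehicle) was measured in yeast with a defined repair-gene alteration.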

[5] = NCI Yeast Anticancer Drug Screen. Data for the mec2-1 strain (AID 157); settings: S. cerevisiae mec2-1 strain, stronger effect = higher value
Procedure, shortened: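 Readout is yeast growth inhibition, normalised to vehicle-treated controls, in the mec2-1 strain exposed to compound.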

[6] = NCI Yeast Anticancer Drug Screen. Data for the rad14 strain (AID 159);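 further: 0% = growth of vehicle-treated control cultures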; settings: S. cerevisiae rad14 strain growth inhibition, stronger effect = higher value
Procedure, shortened: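 Screen for anticancer potential: a yeast strain altered in DNA damage repair is grown with compound, and reduced growth is quantified against vehicle controls.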

[7] = NCI Yeast Anticancer Drug Screen. Data for the sgs1 mgt1 strain (AID 161);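 further: 0% = growth of cultures given vehicle only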; settings: S. cerevisiae sgs1 mgt1 strain, stronger effect = higher value
Procedure, shortened: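 Compounds are added to genetically altered yeast, and growth is compared with cultures given vehicle alone to give percent inhibition.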

[8] = NCI Yeast Anticancer Drug Screen. Data for the CLN2oe strain (AID 163);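 further: 0% = growth of vehicle-only control cultures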; settings: S. cerevisiae CLN2oe strain, stronger effect = higher value
Procedure, shortened: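 Values reflect how much compound exposure reduced yeast growth, referenced to vehicle-exposed cells. Assay organism is a strain with a defined genetic change affecting cell-cycle control.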

[9] = NCI Yeast Anticancer Drug Screen. Data for the cln2 rad14 strain (AID 165);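 further: 0% = growth equal to vehicle treated cultures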; settings: S. cerevisiae cln2 rad14 strain, stronger effect = higher value
Procedure, shortened: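 Relative to vehicle controls, growth inhibition of compound-treated cln2 rad14 yeast was recorded.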

[10] = NCI Yeast Anticancer Drug Screen. Data for the bub3 strain (AID 167); settings: S. cerevisiae bub3 mutant strain, stronger effect = higher value
Procedure, shortened: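 Screening used yeast with an engineered genetic alteration affecting cell cycle control. Compound-exposed cultures were compared with vehicle cultures, and reduced growth was taken as inhibition.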

[11] = NCI Yeast Anticancer Drug Screen. Data for the wt2 strain (AID 169);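 further: 0% = growth of vehicle-treated yeast cultures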; settings: S. cerevisiae wt2 strain growth inhibition, stronger effect = higher value
Procedure, shortened: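 Values express reduction in yeast growth under compound treatment, referenced to vehicle-treated cells.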

[12] = NCI Yeast Anticancer Drug Screen. Data for the mlh1 strain (AID 171);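 further: 0% = growth of vehicle-treated control cultures of the same strain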; settings: S. cerevisiae mlh1 strain growth inhibition, stronger effect = higher value
Procedure, shortened: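 Steps: expose the defined-mutant yeast strain to compound; expose a parallel culture to vehicle; measure growth; express compound effect as inhibition relative to the vehicle culture.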

[13] = NCI Yeast Anticancer Drug Screen. Data for the sgs1 strain (AID 173);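 further: 0% = growth of vehicle-only control cultures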; settings: S. cerevisiae sgs1 mutant, stronger effect = higher value
Procedure, shortened: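 Treat defined-mutant yeast with compound; measure growth; calculate inhibition relative to vehicle-treated cells.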

[14] = NCI Yeast Anticancer Drug Screen. Data for the mlh1 rad18 strain (AID 175); settings: S. cerevisiae mlh1 rad18 strain growth inhibition, stronger effect = higher value
Procedure, shortened: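 Test agents were incubated with a yeast strain of defined genotype (DNA damage repair defect). Inhibition of growth was derived by comparison with vehicle-exposed cultures.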

[15] = NCI Yeast Anticancer Drug Screen. Data for the rad18 strain (AID 177); settings: S. cerevisiae rad18 mutant growth inhibition, stronger effect = higher value
Procedure, shortened: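 A genetically defined yeast mutant impaired in DNA damage repair was treated with test compounds, then its growth was measured against cultures receiving vehicle alone.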

[16] = at 5.0 µM (retest, dose inferred, filed as 0.5)
[17] = at 50.0 µM (retest, dose inferred, filed as 5.0)

Measured: growth inhibition

CCN(CC)CCOc1cc(C)c2cc(Cc3ccccc3)ccc2n1
active: [1]; at 100.0 µM 82% | [3]; at 100.0 µM 98% | [4]; at 50.0 µM 88.2% | [4]; at 100.0 µM 92% | [5]; at 50.0 µM 82.7% | [5]; at 100.0 µM 84% | [6]; at 100.0 µM 99% | [7]; at 50.0 µM 96% | [10]; at 50.0 µM 88.2% | [10]; at 100.0 µM 81% | [11]; at 100.0 µM 94% | [12]; at 100.0 µM 94% | [13]; at 100.0 µM 96% | [14]; at 50.0 µM 96% | [15]; at 100.0 µM 99%
inactive: [1]; at 1.2 µM -1% | [1]; at 3.7 µM 2% | [1]; at 11.0 µM 2% | [1]; at 33.0 µM 18% | [2]; at 1.2 µM 0% | [2]; at 3.7 µM 0% | [2]; at 11.0 µM 3% | [2]; at 33.0 µM 7% | [2]; at 100.0 µM 31% | [3]; at 1.2 µM 2% | [3]; at 3.7 µM 5% | [3]; at 11.0 µM 10% | [3]; at 33.0 µM 35% | [4]; at 1.2 µM -40% | [4]; at 3.7 µM -2% | [4]; [16] 7% | [4]; at 11.0 µM -1% | [4]; at 33.0 µM 13% | [4]; [17] 57% | [5]; at 1.2 µM -2% | [5]; at 3.7 µM -3% | [5]; [16] -2% | [5]; at 11.0 µM 1% | [5]; at 33.0 µM 17% | [5]; [17] 8% | [6]; at 1.2 µM 4% | [6]; at 3.7 µM 16% | [6]; at 11.0 µM 25% | [6]; at 33.0 µM 36% | [7]; [16] 5% | [7]; [17] 47% | [8]; at 1.2 µM -4% | [8]; at 3.7 µM -9% | [8]; at 11.0 µM 0% | [8]; at 33.0 µM 15% | [8]; at 100.0 µM 52% | [9]; [16] 2% | [9]; [17] -5% | [9]; at 50.0 µM 53.9% | [10]; at 1.2 µM 2% | [10]; at 3.7 µM 1% | [10]; [16] 2% | [10]; at 11.0 µM 9% | [10]; at 33.0 µM 38% | [10]; [17] 13% | [11]; at 1.2 µM -1% | [11]; at 3.7 µM -2% | [11]; at 11.0 µM 2% | [11]; at 33.0 µM 13% | [12]; at 1.2 µM 0% | [12]; at 3.7 µM 1% | [12]; at 11.0 µM 11% | [12]; at 33.0 µM 28% | [13]; at 1.2 µM 0% | [13]; at 3.7 µM 3% | [13]; at 11.0 µM 12% | [13]; at 33.0 µM 35% | [14]; [16] 5% | [14]; [17] 28% | [15]; at 1.2 µM 3% | [15]; at 3.7 µM 15% | [15]; at 11.0 µM 28% | [15]; at 33.0 µM 65%
